# According to paper PMC7862700, “An all-to-all approach to the identification of sequence-specific readers for epigenetic DNA modifications on cytosine”:
# Experiments:
# Test in all cases: DAPPL (digital affinity profiling via proximity ligation, sequencing); 10 mM Tris-HCl pH 7.5, 50 mM NaCl, 1 mM DTT, 4% glycerol, room temperature, 30 min; GST-TFs on glutathione beads, 16-mer random dsDNA library, 0.1% formaldehyde crosslink after washing; high values mean tight binding
# FLI1 = biological target: T1, FLI1 (Homo sapiens, UniProt Q01543 1-452); conditions: protein: recombinant; tags: N-terminal GST; dsDNA, one strand shown
# T1 sequence: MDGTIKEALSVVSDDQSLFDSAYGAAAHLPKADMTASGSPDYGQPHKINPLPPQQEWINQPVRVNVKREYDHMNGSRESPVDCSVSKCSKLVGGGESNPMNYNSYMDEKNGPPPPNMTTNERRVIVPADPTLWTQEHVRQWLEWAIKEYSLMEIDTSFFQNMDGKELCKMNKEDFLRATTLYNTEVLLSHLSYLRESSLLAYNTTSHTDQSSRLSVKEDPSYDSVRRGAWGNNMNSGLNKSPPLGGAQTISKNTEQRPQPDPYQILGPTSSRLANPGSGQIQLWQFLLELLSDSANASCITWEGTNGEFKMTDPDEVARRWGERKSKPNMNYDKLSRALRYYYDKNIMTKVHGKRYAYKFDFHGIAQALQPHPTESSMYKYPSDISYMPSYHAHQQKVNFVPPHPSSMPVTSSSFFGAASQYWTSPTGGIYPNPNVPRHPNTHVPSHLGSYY
# In short: (§1)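 A tag-only sample was pooled with DNA-barcoded human transcription factors that had been expressed in yeast as GST fusions and captured on glutathione beads. The pools were incubated for 30 min at room temperature with 200 nmole of a random double-stranded 16-mer DNA library in Tris/NaCl/DTT/glycerol buffer, then washed, crosslinked with 0.1% formaldehyde, proximity-ligated (BsaI/T4 ligase, 1 h, 37 °C), PCR-amplified and sequenced on an Illumina NextSeq500. Binding signal is each hexamer's read frequency for a factor divided by its frequency for the tag-only sample.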
# ELK1 = biological target: T2, ELK1 (Homo sapiens, UniProt P19419 1-428); conditions: protein: recombinant; tags: N-terminal GST; dsDNA, one strand shown
# T2 sequence: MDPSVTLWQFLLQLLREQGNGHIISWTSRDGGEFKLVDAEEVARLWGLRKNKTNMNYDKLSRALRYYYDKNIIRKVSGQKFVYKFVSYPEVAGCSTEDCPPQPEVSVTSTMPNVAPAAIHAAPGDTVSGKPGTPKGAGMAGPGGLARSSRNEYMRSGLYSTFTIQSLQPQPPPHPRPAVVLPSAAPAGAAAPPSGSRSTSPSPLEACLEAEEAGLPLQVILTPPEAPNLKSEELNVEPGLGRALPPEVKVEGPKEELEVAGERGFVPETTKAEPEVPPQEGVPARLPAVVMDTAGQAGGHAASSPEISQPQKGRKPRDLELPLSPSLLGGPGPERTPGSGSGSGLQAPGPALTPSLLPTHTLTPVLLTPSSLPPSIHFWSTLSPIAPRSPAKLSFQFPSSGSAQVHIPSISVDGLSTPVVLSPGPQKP
# In short: as §1
# GABPA = biological target: T3, GABPA (Homo sapiens, UniProt Q06546 1-454); conditions: protein: recombinant; tags: N-terminal GST; dsDNA, one strand shown
# T3 sequence: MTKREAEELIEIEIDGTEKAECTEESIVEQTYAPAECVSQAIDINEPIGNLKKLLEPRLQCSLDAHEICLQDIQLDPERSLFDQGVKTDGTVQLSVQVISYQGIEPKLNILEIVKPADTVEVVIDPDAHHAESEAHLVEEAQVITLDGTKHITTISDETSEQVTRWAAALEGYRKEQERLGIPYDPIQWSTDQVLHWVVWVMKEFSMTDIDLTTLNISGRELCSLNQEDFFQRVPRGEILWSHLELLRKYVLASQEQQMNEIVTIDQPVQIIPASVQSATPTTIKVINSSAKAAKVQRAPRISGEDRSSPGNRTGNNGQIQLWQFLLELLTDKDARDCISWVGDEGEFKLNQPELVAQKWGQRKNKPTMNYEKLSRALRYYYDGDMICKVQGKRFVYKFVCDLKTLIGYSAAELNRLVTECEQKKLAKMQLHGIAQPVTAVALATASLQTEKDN
# In short: as §1
# ERG = biological target: T4, ERG (Homo sapiens, UniProt P11308 1-479); conditions: protein: recombinant; tags: N-terminal GST; dsDNA, one strand shown
# T4 sequence: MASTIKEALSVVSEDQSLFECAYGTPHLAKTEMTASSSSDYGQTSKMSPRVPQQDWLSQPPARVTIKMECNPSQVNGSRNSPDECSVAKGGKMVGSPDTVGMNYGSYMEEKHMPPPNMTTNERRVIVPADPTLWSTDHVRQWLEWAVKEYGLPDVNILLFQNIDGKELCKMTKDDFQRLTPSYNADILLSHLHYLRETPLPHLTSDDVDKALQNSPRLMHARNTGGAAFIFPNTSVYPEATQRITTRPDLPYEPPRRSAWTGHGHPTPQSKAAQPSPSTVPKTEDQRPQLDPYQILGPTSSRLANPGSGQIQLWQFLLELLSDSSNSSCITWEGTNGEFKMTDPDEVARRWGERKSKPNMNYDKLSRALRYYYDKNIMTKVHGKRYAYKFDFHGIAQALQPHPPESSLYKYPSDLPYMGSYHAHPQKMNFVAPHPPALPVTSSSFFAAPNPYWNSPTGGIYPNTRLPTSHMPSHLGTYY
# In short: as §1
# ELF1 = ELF1 (Homo sapiens, UniProt P32519 1-619); conditions: protein: recombinant; tags: N-terminal GST; dsDNA, one strand shown
# In short: as §1
# EHF = biological target: T5, EHF (Homo sapiens, UniProt Q9NZC4 1-300); conditions: protein: recombinant; tags: N-terminal GST; dsDNA, one strand shown
# T5 sequence: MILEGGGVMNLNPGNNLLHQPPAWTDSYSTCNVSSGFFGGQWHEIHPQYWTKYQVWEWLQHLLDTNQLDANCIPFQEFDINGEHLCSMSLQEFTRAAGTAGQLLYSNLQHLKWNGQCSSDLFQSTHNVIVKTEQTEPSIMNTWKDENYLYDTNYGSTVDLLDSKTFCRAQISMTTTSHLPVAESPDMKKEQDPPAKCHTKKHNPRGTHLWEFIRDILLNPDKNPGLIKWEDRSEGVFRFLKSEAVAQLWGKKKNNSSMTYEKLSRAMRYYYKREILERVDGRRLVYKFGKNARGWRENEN
# In short: as §1
# SPI1 = SPI1 (Homo sapiens, UniProt P17947 1-270); conditions: protein: recombinant; tags: N-terminal GST; dsDNA, one strand shown
# In short: as §1
# SPIB = SPIB (Homo sapiens, UniProt Q01892 1-262); conditions: protein: recombinant; tags: N-terminal GST; dsDNA, one strand shown
# In short: as §1
# ELK3 = biological target: T6, ELK3 (Homo sapiens, UniProt P41970 1-407); conditions: protein: recombinant; tags: N-terminal GST; dsDNA, one strand shown
# T6 sequence: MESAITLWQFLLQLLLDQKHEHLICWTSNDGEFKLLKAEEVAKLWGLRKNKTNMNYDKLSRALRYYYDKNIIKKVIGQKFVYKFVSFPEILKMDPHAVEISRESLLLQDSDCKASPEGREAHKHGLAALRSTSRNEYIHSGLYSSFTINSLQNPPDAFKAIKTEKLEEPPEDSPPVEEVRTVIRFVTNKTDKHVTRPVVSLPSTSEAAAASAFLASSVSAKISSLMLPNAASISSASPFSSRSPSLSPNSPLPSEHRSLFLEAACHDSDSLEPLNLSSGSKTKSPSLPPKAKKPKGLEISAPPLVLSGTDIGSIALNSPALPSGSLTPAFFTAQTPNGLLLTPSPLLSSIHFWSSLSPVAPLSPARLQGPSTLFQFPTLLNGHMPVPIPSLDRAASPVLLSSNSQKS
# In short: as §1
# FEV = biological target: T7, FEV (Homo sapiens, UniProt Q99581 1-238); conditions: protein: recombinant; tags: N-terminal GST; dsDNA, one strand shown
# T7 sequence: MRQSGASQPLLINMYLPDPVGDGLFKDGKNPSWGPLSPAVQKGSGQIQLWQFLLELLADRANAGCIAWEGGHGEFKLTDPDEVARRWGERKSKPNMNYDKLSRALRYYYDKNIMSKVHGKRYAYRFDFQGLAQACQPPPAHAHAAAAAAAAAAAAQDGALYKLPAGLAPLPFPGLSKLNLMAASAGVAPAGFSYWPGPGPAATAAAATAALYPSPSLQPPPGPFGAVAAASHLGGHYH
# In short: as §1
# ETV5 = ETV5 (Homo sapiens, UniProt P41161 1-510); conditions: protein: recombinant; tags: N-terminal GST; dsDNA, one strand shown
# In short: as §1
# HSF1 = HSF1 (Homo sapiens, UniProt Q00613 1-529); conditions: protein: recombinant; tags: N-terminal GST; chain copies: 3; dsDNA, one strand shown
# In short: as §1
# SPIC = biological target: T8, SPIC (Homo sapiens, UniProt Q8N5J4 1-248); conditions: protein: recombinant; tags: N-terminal GST; dsDNA, one strand shown
# T8 sequence: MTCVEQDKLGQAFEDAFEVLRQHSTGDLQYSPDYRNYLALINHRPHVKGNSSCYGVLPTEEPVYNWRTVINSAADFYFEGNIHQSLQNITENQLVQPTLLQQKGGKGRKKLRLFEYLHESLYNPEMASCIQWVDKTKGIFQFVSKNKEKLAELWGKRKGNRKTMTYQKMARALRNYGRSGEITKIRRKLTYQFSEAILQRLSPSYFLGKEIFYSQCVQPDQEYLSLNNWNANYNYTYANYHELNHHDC
# In short: as §1
# ELF4 = ELF4 (Homo sapiens, UniProt Q99607 1-663); conditions: protein: recombinant; tags: N-terminal GST; dsDNA, one strand shown
# In short: as §1
# ELK4 = biological target: T9, ELK4 (Homo sapiens, UniProt P28324-2 1-405); conditions: protein: recombinant; tags: N-terminal GST; dsDNA, one strand shown
# T9 sequence: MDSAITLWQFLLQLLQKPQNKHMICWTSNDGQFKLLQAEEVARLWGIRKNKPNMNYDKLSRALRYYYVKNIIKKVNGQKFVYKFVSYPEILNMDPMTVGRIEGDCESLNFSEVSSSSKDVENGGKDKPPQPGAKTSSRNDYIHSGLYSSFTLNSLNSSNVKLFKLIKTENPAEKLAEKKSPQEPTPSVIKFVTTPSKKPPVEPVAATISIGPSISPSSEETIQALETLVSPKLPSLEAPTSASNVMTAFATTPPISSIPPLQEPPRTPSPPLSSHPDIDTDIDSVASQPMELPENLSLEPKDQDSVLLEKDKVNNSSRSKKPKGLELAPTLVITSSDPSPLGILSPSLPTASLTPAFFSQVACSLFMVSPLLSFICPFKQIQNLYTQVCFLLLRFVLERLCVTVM
# In short: as §1
# ETV2 = biological target: T10, ETV2 (Homo sapiens, UniProt O00321 1-342); conditions: protein: recombinant; tags: N-terminal GST; dsDNA, one strand shown
# T10 sequence: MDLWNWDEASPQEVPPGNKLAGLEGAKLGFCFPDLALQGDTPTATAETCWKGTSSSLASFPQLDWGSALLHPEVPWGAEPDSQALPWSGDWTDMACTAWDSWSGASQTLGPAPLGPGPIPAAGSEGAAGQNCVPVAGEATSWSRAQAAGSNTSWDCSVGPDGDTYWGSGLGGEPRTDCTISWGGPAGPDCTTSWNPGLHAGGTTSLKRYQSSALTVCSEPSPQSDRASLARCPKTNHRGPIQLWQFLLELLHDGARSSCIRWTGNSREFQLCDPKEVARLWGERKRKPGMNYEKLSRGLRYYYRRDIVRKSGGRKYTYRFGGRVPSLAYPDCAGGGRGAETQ
# In short: as §1
# ELF3 = biological target: T11, ELF3 (Homo sapiens, UniProt P78545 1-371); conditions: protein: recombinant; tags: N-terminal GST; dsDNA, one strand shown
# T11 sequence: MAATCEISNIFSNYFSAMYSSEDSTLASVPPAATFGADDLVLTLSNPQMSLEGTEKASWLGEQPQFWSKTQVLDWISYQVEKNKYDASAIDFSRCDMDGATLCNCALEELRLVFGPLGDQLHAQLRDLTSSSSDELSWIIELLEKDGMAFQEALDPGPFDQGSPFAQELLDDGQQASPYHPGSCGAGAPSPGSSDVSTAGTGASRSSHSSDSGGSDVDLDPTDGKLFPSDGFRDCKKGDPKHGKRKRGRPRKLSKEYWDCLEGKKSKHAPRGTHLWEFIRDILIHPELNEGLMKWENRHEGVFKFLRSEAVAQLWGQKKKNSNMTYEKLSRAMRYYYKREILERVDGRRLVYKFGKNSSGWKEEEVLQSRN
# In short: as §1
# CRX = CRX (Homo sapiens, UniProt O43186 1-299); conditions: protein: recombinant; tags: N-terminal GST; dsDNA, one strand shown
# In short: as §1
# ETV1 = ETV1 (Homo sapiens, UniProt P50549 1-477); conditions: protein: recombinant; tags: N-terminal GST; dsDNA, one strand shown
# In short: as §1
# Sequence of CRX (O43186 whole entry): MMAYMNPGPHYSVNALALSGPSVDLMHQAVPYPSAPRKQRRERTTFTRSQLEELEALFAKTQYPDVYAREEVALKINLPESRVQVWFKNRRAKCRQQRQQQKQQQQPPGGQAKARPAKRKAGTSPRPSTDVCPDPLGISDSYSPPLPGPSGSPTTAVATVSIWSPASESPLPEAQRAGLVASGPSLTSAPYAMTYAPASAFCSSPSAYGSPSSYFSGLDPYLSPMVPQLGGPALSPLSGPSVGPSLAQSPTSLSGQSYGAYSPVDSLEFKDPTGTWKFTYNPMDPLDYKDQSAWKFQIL
# Sequence of ELF4 (Q99607 whole entry): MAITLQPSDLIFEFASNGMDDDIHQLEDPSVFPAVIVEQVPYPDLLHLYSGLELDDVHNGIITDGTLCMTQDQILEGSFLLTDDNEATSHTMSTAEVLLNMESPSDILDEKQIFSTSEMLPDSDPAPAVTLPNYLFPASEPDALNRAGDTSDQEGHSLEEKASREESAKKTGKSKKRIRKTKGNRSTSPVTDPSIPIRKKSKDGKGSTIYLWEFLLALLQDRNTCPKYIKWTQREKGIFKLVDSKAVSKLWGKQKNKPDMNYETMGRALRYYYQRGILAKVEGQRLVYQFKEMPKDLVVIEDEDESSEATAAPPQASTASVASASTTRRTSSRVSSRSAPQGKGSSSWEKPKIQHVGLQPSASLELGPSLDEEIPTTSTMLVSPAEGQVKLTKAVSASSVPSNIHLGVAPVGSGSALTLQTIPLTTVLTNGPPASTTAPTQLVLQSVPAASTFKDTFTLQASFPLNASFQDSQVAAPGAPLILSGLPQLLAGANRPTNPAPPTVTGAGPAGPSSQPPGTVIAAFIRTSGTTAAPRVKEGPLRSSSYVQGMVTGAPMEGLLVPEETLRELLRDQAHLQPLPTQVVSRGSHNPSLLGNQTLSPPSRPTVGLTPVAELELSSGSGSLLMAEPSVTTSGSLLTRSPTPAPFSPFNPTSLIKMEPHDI
# Sequence of SPIB (Q01892 whole entry): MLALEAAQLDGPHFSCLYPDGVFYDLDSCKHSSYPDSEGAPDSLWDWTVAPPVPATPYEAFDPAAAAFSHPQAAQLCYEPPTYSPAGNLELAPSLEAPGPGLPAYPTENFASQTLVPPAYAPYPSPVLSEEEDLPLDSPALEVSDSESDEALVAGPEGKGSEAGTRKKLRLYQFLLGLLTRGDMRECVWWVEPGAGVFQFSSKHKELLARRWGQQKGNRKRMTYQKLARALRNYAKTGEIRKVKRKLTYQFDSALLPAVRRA
# Sequence of ETV5 (P41161 whole entry): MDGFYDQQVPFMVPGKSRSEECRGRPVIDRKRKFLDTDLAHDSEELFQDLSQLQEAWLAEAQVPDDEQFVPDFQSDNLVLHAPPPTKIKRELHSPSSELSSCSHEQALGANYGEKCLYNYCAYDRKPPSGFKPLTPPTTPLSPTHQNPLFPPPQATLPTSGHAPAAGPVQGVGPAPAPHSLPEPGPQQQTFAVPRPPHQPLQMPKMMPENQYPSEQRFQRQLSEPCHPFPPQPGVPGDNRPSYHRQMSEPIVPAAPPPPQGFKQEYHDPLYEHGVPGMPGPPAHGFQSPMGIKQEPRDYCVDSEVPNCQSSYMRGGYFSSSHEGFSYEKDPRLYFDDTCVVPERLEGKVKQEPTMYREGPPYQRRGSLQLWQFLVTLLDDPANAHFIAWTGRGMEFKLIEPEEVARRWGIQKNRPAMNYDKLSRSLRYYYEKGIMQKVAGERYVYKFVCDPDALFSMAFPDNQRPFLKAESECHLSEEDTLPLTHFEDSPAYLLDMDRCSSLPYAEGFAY
# Sequence of HSF1 (Q00613 whole entry): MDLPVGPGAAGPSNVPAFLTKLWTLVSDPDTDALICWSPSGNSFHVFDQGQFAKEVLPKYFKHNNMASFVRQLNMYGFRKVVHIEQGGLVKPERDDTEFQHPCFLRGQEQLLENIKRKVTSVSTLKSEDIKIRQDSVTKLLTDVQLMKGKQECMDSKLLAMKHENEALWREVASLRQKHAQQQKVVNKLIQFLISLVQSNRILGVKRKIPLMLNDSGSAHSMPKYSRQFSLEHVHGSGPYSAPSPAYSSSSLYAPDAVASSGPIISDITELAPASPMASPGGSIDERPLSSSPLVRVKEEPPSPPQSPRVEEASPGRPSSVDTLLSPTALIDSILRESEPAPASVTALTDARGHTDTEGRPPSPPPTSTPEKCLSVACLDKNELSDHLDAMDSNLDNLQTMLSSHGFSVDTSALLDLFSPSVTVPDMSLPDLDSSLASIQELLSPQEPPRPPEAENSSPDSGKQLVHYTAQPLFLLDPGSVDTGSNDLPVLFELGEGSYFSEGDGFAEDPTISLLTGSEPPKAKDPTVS
# Sequence of ETV1 (P50549 whole entry): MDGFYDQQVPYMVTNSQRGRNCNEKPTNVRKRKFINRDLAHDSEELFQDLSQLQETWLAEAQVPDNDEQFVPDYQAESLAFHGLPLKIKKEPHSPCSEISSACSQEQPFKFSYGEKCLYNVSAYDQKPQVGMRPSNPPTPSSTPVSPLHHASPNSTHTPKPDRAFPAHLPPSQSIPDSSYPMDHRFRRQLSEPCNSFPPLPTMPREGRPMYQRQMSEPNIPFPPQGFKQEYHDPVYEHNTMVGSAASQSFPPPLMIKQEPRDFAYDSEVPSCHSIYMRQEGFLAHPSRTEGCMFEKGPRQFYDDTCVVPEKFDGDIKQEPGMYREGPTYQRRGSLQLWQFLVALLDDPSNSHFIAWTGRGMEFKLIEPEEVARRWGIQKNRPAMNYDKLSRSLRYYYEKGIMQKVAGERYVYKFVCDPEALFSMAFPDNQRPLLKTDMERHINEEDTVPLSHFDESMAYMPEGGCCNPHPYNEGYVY
# Sequence of ELF1 (P32519 whole entry): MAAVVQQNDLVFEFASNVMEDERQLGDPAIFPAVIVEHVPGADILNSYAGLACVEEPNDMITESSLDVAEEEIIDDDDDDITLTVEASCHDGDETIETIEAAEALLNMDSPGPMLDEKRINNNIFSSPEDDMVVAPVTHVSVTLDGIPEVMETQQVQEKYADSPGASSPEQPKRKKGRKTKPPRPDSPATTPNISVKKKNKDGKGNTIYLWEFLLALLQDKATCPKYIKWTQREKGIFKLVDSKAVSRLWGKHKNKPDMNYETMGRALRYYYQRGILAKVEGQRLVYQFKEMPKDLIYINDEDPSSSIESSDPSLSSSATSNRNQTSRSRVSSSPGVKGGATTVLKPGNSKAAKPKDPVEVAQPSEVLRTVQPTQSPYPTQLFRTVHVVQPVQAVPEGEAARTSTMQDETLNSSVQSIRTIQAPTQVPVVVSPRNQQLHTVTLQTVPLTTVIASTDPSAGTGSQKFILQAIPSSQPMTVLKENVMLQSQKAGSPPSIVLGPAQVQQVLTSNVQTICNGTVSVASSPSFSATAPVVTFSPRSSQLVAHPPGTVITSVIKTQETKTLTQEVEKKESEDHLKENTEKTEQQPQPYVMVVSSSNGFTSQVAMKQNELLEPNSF
sequence,measurement,setting,value
CCTTTT,binding signal,FLI1,"1.49 fold enrichment (6-mer frequency, TF over GST control)"
same,binding signal,ELK1,"1.46 fold enrichment (6-mer frequency, TF over GST control)"
same,binding signal,GABPA,"1.46 fold enrichment (6-mer frequency, TF over GST control)"
same,binding signal,ERG,"1.56 fold enrichment (6-mer frequency, TF over GST control)"
same,binding signal,ELF1,"1.52 fold enrichment (6-mer frequency, TF over GST control)"
same,binding signal,EHF,"1.49 fold enrichment (6-mer frequency, TF over GST control)"
same,binding signal,SPI1,"2.05 fold enrichment (6-mer frequency, TF over GST control)"
same,binding signal,SPIB,"1.67 fold enrichment (6-mer frequency, TF over GST control)"
same,binding signal,ELK3,"1.64 fold enrichment (6-mer frequency, TF over GST control)"
same,binding signal,FEV,"1.68 fold enrichment (6-mer frequency, TF over GST control)"
same,binding signal,ETV5,"1.56 fold enrichment (6-mer frequency, TF over GST control)"
same,binding signal,HSF1,"1.37 fold enrichment (6-mer frequency, TF over GST control)"
same,binding signal,SPIC,"1.83 fold enrichment (6-mer frequency, TF over GST control)"
same,binding signal,ELF4,"1.64 fold enrichment (6-mer frequency, TF over GST control)"
same,binding signal,ELK4,"1.58 fold enrichment (6-mer frequency, TF over GST control)"
same,binding signal,ETV2,"1.38 fold enrichment (6-mer frequency, TF over GST control)"
same,binding signal,ELF3,"1.68 fold enrichment (6-mer frequency, TF over GST control)"
same,binding signal,CRX,"1.36 fold enrichment (6-mer frequency, TF over GST control)"
same,binding signal,ETV1,"1.6 fold enrichment (6-mer frequency, TF over GST control)"
